# According to PubChem BioAssay AID485284 (NMMLSC, 2010):
# Results with a measured potency or affinity are listed apart.
# Assay: inhibitors of CD8+ T cell–vesicle binding, dose response, mouse 2C CD8+ T cells, flow cytometry (AID 485284);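 note: drosophila derived vesicles carrying Ld MHC with QL9 peptide plus B7-1 and ICAM-1; vesicle binding seen as anti-B7-1 PE fluorescence on CD8 gated cells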
# Conditions: 2C mouse CD8+ T cell-exosome binding; at 45 µM (top of the series)
row,Structure (SMILES),"binding remaining, % of control [%]"
1,CCOC(=O)C1CCCN(c2cc(=O)n(-c3ccccc3Cl)c(=O)[nH]2)C1 (stereo not drawn),87.9
2,CCOc1ccc(CCNC(=O)c2cccc(-n3cnnn3)c2)cc1OCC,164
3,CCOC(=O)c1ccc(NC(=O)CN2C(=O)NC3(CCCCCCC3)C2=O)cc1,44.2
4,Cc1cc(C)n(C(=O)c2sc3cc(F)ccc3c2Cl)n1,160
5,Cc1ccc(S(=O)(=O)N2CCN(S(=O)(=O)N(C)C)CC2)c(C)c1,32.6
6,Cc1ccc(C(C)n2cc(C(=O)NCCN3CCN(C)CC3)nn2)cc1 (stereo not drawn),144
7,CCOC(=O)CSc1nc(COc2ccccc2)nc2ccccc12,99.6
8,Cc1ccc(S(=O)(=O)c2c(N)n(NC(=O)c3ccccc3C)c3nc4ccccc4nc23)cc1,100
9,C=CCN(c1ccc(Br)cc1C(=O)OC)S(C)(=O)=O,115
10,COc1ccc(NC(=O)Nc2c(O)ccc3ccccc23)cc1,76.2
11,Cc1ccccc1C(=O)NCC(=O)N1CCN(C/C=C/c2ccccc2)CC1,42.6
12,COc1ccc(C(O)c2coc3ccc(O)c(CN(C)C)c23)cc1 (stereo not drawn),113
13,O=C(Nc1ccccc1F)C1CCCN(S(=O)(=O)c2cccc3cccnc23)C1 (stereo not drawn),105
14,Cc1cc(F)ccc1S(=O)(=O)N1CCCOC1CNC(=O)C(=O)NC1CCCC1 (stereo not drawn),67.8
15,CCN1CCN(c2ccc(NC(=O)c3cc4ccccc4cc3OC)cc2C)CC1,128
16,CC(C)(C)OC(=O)NCc1ccc(CNC(=O)c2nc[nH]c2C(=O)NCc2ccccc2)cc1,109
17,COc1ccc(NC(=O)CSCC(=O)Nc2cccc(S(=O)(=O)N3CCCCCC3)c2)cc1,44.4

row,Structure (SMILES),"binding remaining, % of control [%]"
1,O=C(Oc1ccc(C(=S)N2CCOCC2)cc1)c1ccc(F)cc1,63.3
2,Cc1c(C(=O)N(C)Cc2ccccc2)oc2ccc(S(=O)(=O)N3CCCC3)cc12,120
3,O=C(CN1C(=O)NC2(CCCCCC2)C1=O)N1CCN(c2ccc(F)cc2)CC1,110
4,CC(=O)c1cccc(NC(=O)c2ccncc2)c1,35.3
5,C/C(=N\NC(=O)c1ccco1)c1cc2ccccc2o1,160
6,CCOC(=O)N1CCN(Cc2nc(-c3ccc(C)cc3)no2)CC1,78.4
7,COc1ccc(N2CC(C(=O)N[C@@H](C)C(=O)NCc3ccccc3OC)CC2=O)cc1 (stereo partly drawn),24.3
8,COc1ccc(CNC(=O)c2cccnc2SC)cc1OC,132
9,CCCNC(=O)CN1CCN(S(=O)(=O)c2ccc(Br)s2)CC1,100
10,CCCCn1c(N)c(N(CCOC)C(=O)C2CC(=O)N(c3ccc(CC)cc3)C2)c(=O)[nH]c1=O (stereo not drawn),17.2
11,Cc1cccc(NC(=O)CN2C(=O)N/C(=C\c3ccc(N4CCOCC4)cc3)C2=O)c1,142
12,COc1ccccc1NS(=O)(=O)c1cc(NC(=O)CNC(=O)c2cc(C)cc(C)c2)ccc1C,40.9
13,COc1cc(OC)c2cc(C(=O)N[C@H](C(=O)N3CCC[C@H]3C(=O)O)C(C)C)n(C)c2c1,99.6
14,CCOC(=O)CSc1nnnn1-c1cc(OC)c(Cl)cc1OC,136
15,COc1ccccc1CNC(=O)c1ccc(N(C)S(=O)(=O)c2ccc(C)cc2)cc1,156
16,COc1ccc(NC(=O)COC(=O)c2cc(Cl)ccc2O)cc1S(=O)(=O)N1CCCCC1,75.3
